PubChem BioAssay

Assays:
[1] = system: Botulinum neurotoxin type F light chain protease (Clostridium botulinum); experiment: Clostridium botulinum type F light chain protease inhibitors, microsphere substrate cleavage, validation (AID 588459); details: multiplex microsphere protease substrate cleavage assay, flow cytometry; at 10 µM; active compounds read high
[2] = target: Botulinum neurotoxin type A (Clostridium botulinum) (UniProt P0DPI0); experiment: BoNT/A light chain protease inhibitors, biochemical, multiplex microsphere flow cytometry, validation set (AID 588460); details: at 10 µM, active compounds read high
Botulinum neurotoxin type A (Clostridium botulinum), sequence (P0DPI0 whole entry, looked up): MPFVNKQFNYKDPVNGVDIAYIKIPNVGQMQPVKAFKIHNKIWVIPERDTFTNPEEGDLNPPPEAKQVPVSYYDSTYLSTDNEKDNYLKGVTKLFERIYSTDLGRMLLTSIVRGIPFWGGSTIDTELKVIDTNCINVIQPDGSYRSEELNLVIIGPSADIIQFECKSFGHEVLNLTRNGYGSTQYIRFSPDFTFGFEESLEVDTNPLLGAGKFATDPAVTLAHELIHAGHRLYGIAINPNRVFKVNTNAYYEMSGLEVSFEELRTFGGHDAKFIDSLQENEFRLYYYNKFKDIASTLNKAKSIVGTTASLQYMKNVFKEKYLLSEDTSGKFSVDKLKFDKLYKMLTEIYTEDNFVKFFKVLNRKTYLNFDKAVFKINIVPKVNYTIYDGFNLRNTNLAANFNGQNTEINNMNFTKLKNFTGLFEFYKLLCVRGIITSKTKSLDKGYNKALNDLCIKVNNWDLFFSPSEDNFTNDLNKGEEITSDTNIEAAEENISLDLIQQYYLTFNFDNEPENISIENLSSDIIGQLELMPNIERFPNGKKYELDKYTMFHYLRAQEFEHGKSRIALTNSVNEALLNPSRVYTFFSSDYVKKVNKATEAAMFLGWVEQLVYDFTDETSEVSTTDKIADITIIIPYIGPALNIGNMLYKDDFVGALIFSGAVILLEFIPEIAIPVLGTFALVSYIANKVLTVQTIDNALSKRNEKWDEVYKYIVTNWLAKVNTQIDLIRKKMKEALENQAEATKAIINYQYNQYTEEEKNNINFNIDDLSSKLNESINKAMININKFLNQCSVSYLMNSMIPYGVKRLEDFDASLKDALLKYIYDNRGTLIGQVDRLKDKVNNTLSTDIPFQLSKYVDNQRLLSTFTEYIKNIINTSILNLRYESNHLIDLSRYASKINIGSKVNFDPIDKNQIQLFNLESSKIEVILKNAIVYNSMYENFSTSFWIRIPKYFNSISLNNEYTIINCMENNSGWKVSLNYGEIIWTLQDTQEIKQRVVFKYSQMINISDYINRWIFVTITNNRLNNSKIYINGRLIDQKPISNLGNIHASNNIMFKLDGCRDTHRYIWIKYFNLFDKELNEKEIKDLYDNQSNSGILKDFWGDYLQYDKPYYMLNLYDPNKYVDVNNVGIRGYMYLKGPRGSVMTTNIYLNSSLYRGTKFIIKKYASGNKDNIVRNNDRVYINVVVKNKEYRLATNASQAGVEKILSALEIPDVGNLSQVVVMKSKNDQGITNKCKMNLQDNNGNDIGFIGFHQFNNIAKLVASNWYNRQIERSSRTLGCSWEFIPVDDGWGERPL

[3] = target: Lethal factor (Bacillus anthracis) (UniProt P15917); experiment: Bacillus anthracis lethal factor inhibition, microsphere flow cytometry protease assay, validation at 10 µM (AID 588461); details: multiplex microsphere protease cleavage assay, active compounds read high
Lethal factor (Bacillus anthracis), sequence (P15917 whole entry, looked up): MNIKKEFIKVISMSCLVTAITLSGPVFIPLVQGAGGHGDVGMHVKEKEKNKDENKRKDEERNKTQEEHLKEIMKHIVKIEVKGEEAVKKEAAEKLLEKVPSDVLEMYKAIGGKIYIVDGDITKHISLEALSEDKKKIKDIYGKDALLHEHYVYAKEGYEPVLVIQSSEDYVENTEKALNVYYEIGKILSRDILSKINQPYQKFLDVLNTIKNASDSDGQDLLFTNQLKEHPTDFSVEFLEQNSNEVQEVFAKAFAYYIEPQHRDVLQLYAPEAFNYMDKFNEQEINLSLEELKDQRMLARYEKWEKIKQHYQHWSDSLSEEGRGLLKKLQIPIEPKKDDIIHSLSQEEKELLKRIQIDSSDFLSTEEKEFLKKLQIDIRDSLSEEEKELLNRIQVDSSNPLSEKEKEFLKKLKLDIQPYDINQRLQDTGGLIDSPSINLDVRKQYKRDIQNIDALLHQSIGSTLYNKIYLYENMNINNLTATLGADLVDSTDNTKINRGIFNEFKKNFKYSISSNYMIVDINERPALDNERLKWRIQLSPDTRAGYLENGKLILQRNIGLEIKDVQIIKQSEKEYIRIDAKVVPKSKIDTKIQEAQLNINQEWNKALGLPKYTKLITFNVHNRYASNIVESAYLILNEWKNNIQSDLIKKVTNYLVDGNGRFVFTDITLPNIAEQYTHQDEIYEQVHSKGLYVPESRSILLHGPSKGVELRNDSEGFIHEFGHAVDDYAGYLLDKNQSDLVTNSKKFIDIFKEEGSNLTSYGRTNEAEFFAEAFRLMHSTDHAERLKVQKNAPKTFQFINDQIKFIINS

Measured: inhibition

CCOc1ccc(CC2c3cc(OCC)c(OCC)cc3CCN2C(=O)CN2CCN(C)CC2)cc1OCC (configuration not stated)
inactive: [1] -5.9% | [2] -1.4% | [3] 7.9%

CCOc1ccc(NC2OC(C)C(O)C(O)C2O)c([N+](=O)[O-])c1 (configuration not stated)
inactive: [1] 3.1% | [2] -0.7% | [3] 11.5%

COc1cc(/C=C/C(=O)CC(=O)/C=C/c2ccc(O)c(OC)c2)ccc1O
inactive: [1] 12.2% | [2] 9.5% | [3] -0.9%

CC12CCC(C(=O)Nc3ccccc3Br)(C/C1=N\O)C2(C)C (configuration not stated)
inactive: [1] -3.6% | [2] -0.7% | [3] -6.5%

Cc1ccccc1NC(=O)NCCc1c[nH]c2ccccc12
inactive: [1] -1.9% | [2] -0.2% | [3] -3.6%

COc1cccc(OCc2cc(C3Nc4ccccc4C(=O)N3Cc3ccco3)ccc2OC)c1 (configuration not stated)
inactive: [1] -1% | [2] 0.9% | [3] -2.1%

C[C@H](CCC(=O)O)[C@H]1CC[C@H]2[C@@H]3C(=O)C[C@@H]4CC(=O)CC[C@]4(C)[C@H]3CC(=O)[C@]12C
inactive: [1] -1.4% | [2] -0.5% | [3] -0.9%

Nc1cnn(C2OC(CO)C(O)C2O)c(=O)n1 (configuration not stated)
inactive: [1] 0.5% | [2] 0% | [3] -3.7%

CN=C(NC#N)NCCSCc1nc[nH]c1C
inactive: [1] -0.4% | [2] 0.9% | [3] -3.5%

COc1cc(=O)n(C)c2ccccc12
inactive: [1] -9.2% | [2] -2.1% | [3] -7.3%

COc1ccc(O)c(C2=Nc3ccccc3N=C(c3ccccc3)C2)c1
inactive: [1] 0.8% | [2] 0.8% | [3] 4.2%

COc1ccc(C(=O)c2oc3ccc(Br)cc3c2NC(C)=O)cc1
inactive: [1] 0.3% | [2] -1.1% | [3] -3.6%

COc1ccc2cc(C3(C)NC(=O)NC3=O)ccc2c1 (configuration not stated)
inactive: [1] -0.4% | [2] -0.4% | [3] 0.8%

Cc1ccc(C2CC(c3cccs3)=NN2C(=O)c2ccco2)o1 (configuration not stated)
inactive: [1] -0.5% | [2] -0.5% | [3] 1.3%

COc1ccc(-c2[nH]ncc2C=O)cc1OC
inactive: [1] -3.5% | [2] -0.8% | [3] -2.5%

CCC1CCc2c(sc(NC(=O)c3cccnc3)c2C(N)=O)C1 (configuration not stated)
inactive: [1] -4.8% | [2] -2.3% | [3] -6.2%

COc1ccccc1NC(=O)C12CCC(C)(C(=O)C1)C2(C)C (configuration not stated)
inactive: [1] -1% | [2] 0.8% | [3] 0.3%

C[C@H](NC(=O)NCCc1ccccc1)C(=O)O
inactive: [1] 0.5% | [2] -0.2% | [3] -0.6%

COc1ccc(-c2nc3c(=O)n(C)c(=O)[nH]c3n2CCc2ccccc2)cc1
inactive: [1] 1.2% | [2] 0.2% | [3] -1.2%

Cc1csc(N)n1
inactive: [1] 0.3% | [2] 0.1% | [3] 3%

Clc1ccc(Cn2c(CN3CCCC3)nc3ccccc32)cc1
inactive: [1] -2.6% | [2] -1% | [3] -0.3%

COc1cccc(CN2C(=O)N(C(C)C)C(N(O)C(=O)NC(C)C)C2(C)C)c1OC (configuration not stated)
inactive: [1] -1.7% | [2] -0.8% | [3] -2.1%

COc1ccc(NC(=O)C2OC3OC(C)(C)OC3C3OC(C)(C)OC23)cc1 (configuration not stated)
inactive: [1] -1.2% | [2] 1.3% | [3] -5.4%

Cc1cc(C)c2c(CCl)cc(=O)oc2c1
inactive: [1] -4.3% | [2] -1.5% | [3] -3.4%

COc1ccc(CCN(C)CCCC(C#N)(c2cc(OC)c(OC)c(OC)c2)C(C)C)cc1OC (configuration not stated)
inactive: [1] 5.3% | [2] 1.8% | [3] 6.4%

COc1ccc(/C=C/C(=O)NC(=S)NN2CCCCC2c2cccnc2)cc1 (configuration not stated)
inactive: [1] 3.7% | [2] 1.8% | [3] -3.5%

COc1cc(C(=O)Nc2cccc(-c3nnc(-c4ccco4)o3)c2)ccc1OC(C)=O
inactive: [1] 3.1% | [2] 2.1% | [3] 0.6%

COc1ccc(CNCCC(c2ccc(F)cc2)c2ccc(OC(C)C)cc2)cc1OC (configuration not stated)
inactive: [1] -0.6% | [2] -2% | [3] 8.2%

CC(C)N1C(=O)/C(=C\c2nc3ccccc3c(=O)[nH]2)c2ccccc21
inactive: [1] -0.2% | [2] -0.6% | [3] -0.1%
